Experimental data published in PubChem BioAssay (NCI).
About 83,000 compounds went through this panel and 20% of them were active in at least one assay; those are over-represented in the sample as a whole.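 Compound tested at a single concentration for 48 hours in 96-well plates; a percent growth value below 10 was scored as active.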 Unmarked numbers belong to inactive results. Active and inactive are the calls of the source.

tested on: MDA-MB-468 breast; assay: NCI-60 one-dose screen, 48 h (100 = growth as untreated, 0 = no growth, -100 = all killed); conditions: 10 µM unless noted

Row | Compound | growth
1 | Cc1ccc(-c2cc3nc(C(Cl)Cl)nc(-c4ccccc4C)n3n2)cc1 | 49.8%
2 | COc1ccc(C=Nc2c(C(=O)Nc3cccc(Cl)c3C)sc3nc(C)c(C(=O)/C=C/c4ccc(OC)cc4)cc23)cc1 | 17.3%
3 | CCOC(=O)C1CCNC(=O)C1=O (stereo not given) | 99.5%
4 | C/C=C(\C)C(C(=O)NC1CCCCC1)N(C(=O)C1CCc2cc(F)ccc2O1)c1ccc([N+](=O)[O-])cc1 (stereo not given) | 85.6%
5 | O=S(=O)(O)c1ccc(O)c(C2CCCCC2)c1 | 103%
6 | c1ccc(Nc2ccccn2)nc1 | 93.3%
7 | COc1ccc(S(=O)(=O)NCCNc2nccc(-c3c(-c4cccc(N)c4)nc4sccn34)n2)cc1 | 88.5%
8 | CC1=CC(=Nc2ccc(N(C)C)cc2)C=C(C)C1=O | 15%
9 | Cc1ccc(-c2nc(/C=C3/C(=O)Nc4ccc(F)cc43)c3ccccn23)cc1 | 77.3%
10 | O=C(/C=C/c1ccccc1)c1cccs1 | 80.2%
11 | CNC(=O)c1ccccc1Oc1nc(Nc2cc(OC)c(OC)c(OC)c2)ncc1Br | 49.6%
12 | C[N+]1(CCc2ccccc2)CCC(CCC2CC[N+](C)(CCc3ccccc3)CC2)CC1 (stereo not given) | 28.8%
13 | O=C(O)c1cccc2c1-c1ccccc1C2=O | 116%
14 | CN(C)CCN1C(=O)c2c(c3c4ccccc4n4c3c3c2c2ccccc2n3C2CC(O)C(O)C4(C)O2)C1=O (stereo not given) | 12.8%
15 | Clc1ncnc2nc[nH]c12 | 108%
16 | COc1cc2nc(-c3ccc(C(F)(F)F)cc3)cc(OCCN3CCCCC3)c2cc1OC | 93.6%
17 | C#CC(=O)N(c1ccc(OC)cc1OC)C(C(=O)NCC(=O)OCC)c1cccs1 (stereo not given) | 20.2%
18 | CCN(CC)c1ccc(/C=N\NC(=O)/C=C/C=C/c2ccc3c(c2)OCO3)c(O)c1 | 13.4%
19 | O=S(=O)(NCCO)c1ccc(OCCOc2ccc(S(=O)(=O)NCCO)cc2)cc1 | 95.3%
20 | CC(=O)c1ccc(Nc2nccc(-c3ccc4ccccc4c3)n2)cc1 | 76.8%

Row | Compound | growth
21 | COc1ccccc1CNCCCCCCCCCCCCN1C(=O)c2ccc3c4c(ccc(c24)C1=O)C(=O)N(CCCCCCCCCCCCNCc1ccccc1OC)C3=O | -8.04% (active)
22 | Cc1c(F)cccc1NC(=O)c1sc2nc3c(cc2c1N)CCCCC3 | 14.8%
23 | NC(=O)CN1CCN(c2ccccc2Cl)CC1 | 108%
24 | CS(=O)(=O)Nc1cc(-c2ccc3ncnc(Nc4ccc(F)c(Cl)c4)c3c2)ccc1Cl | -32% (active)
25 | O=C1Nc2c(ccc(Cl)c2Cl)/C1=C\c1ccc(C(F)(F)F)cc1 | 92.8%
26 | COc1ccc(-c2ccc(-c3ccc(C(=N)N)c(F)c3)s2)cc1 | -78.7% (active)
27 | C[C@]12CC[C@@H]3c4ccc(O)c(N)c4CC[C@H]3[C@@H]1CC[C@@H]2O | 59.8%
28 | CCCN(CCC)CC(O)COc1ccccc1C(=O)Nc1ccccc1 (stereo not given) | 85.9%
29 | CCN(CC)CCOc1ccccc1C | 118%
30 | CCN1CCN(c2cc(C)nc(NCc3cc(Nc4ccnc5cc(Cl)ccc45)ccc3F)n2)CC1 | 47.4%
31 | COc1ccc(C(C)=O)c(OC)c1 | 97.7%
32 | COc1ccc(C2=NOC(CC(=O)N(CCO)CCO)C2)cc1OC1CCCC1 (stereo not given) | 90.2%
33 | CN(C)CC(=O)Nc1ccc(Cn2nnc3c2C(=O)c2nnn(Cc4ccc(NC(=O)CN(C)C)cc4)c2C3=O)cc1 | -79% (active)
34 | CCN(CC)CCCNc1ccc(Nc2ccc(OC)cc2)cc1 | 78.8%
35 | O=[N+]([O-])c1ccc(-n2[nH]nnc2=S)cc1 | 123%
36 | C=C(C)[C@@H]1CC[C@]2(C(=O)NCCCO)CC[C@]3(C)[C@H](CC[C@@H]4[C@@]5(C)CCCNC(C)(C)[C@@H]5CC[C@]43C)[C@@H]12 | 72.3%
37 | COc1cc(C2=NN(C=O)C(c3cccc(Nc4ccnc5cc(Cl)ccc45)c3)C2)cc(OC)c1OC (stereo not given) | 59.2%
38 | O=C1CSc2ccccc2N1 | 112%
39 | N=c1sc(Cc2ccc(Cl)cc2)cn1CC(=O)c1ccc(F)cc1 | 84.7%
40 | COc1ccc(C(=O)NC(=O)Nc2cc3c(cc2F)/C(=C/c2[nH]c(C)c(CCC(=O)O)c2C)C(=O)N3)c(F)c1 | 50.4%
